The text below walks through data of PubChem BioAssay (Tox21).

Activity calls are given as the source filed them. A call without a number means that no potency is given here. Calls follow the shape of the dose curve; as a rule, active = well fitted cell-killing curve with a large enough effect in the repeat runs; inconclusive = weak or mixed curves, or effect the other way; inactive = flat fitted curve, though single readings scatter.
Potency is read from the fitted curve at half-maximal effect.

The experiment can be described thus: qHTS assay to identify small molecule HDAC inhibitors - cell viability counter screen (AID 1259365). Also: nearly all actives have a fitted effect of over 50% in size. The settings on record: HCT-116 viability, CellTiter-Glo ATP luminescence, 2 h; series mostly up to 92.4 µM. The text has this: U.S. Tox21 Program National Center for Advancing Translational Sciences [NCATS] NIH Chemical Genomics Center [NCGC] U.S. Environmental Protection Agency [EPA] National Institutes of Environmental Health Sciences [NIEHS] National Toxicology Program [NTP] U.S. Food and Drug Administration [FDA] Tox21 Assay Overview: Histone deacetylases (HDACs) are a group of epigenetic enzymes that regulate gene expression by histone deacetylation. HDACs are capable of introducing epigenetic modifications and such aberrations contribute to the onset and progression of several human diseases, thus making HDACs a popular therapeutic target. For identifying endogenous class I/II HDAC inhibitors a homogenous, luminogenic HDAC I/II cell based assay was used to measure the relative activity of class I and II HDACs from cells. Wild type HCT-116 cells were used to screen Tox21 compound libraries for identifying class I/II HDAC inhibitors.
Tox21 Assay Protocol Summary: HCT-116 cells were dispensed at 1,500 per well in 5uL of culture medium into white solid bottom 1536-well plates (Greiner Bio-One, Monroe, NC) using a Multidrop Combi (Thermo Scientific, Waltham, MA) dispenser. The assay plates were incubated at 37 C and 5% CO2 for an overnight, and then 23nL of compounds dissolved in DMSO and positive control were transferred using a Pintool station (Wako, San Diego, CA). The assay plates were incubated at 37C and 5% CO2 for 2hr. After compound treatment, 4uL of CellTiter-Glo reagent (Promega Corporation, Madison, WI) was added to each well of the assay plates using Flying Reagent Dispenser (FRD, Aurora Discovery, San Diego, CA) and incubated the assay plates at room temperature for 30min. The luminescence signal was quantified using a ViewLux plate reader (Perkin Elmer, Shelton, CT).
Turning to `CC(C)(c1ccccc1)c1ccccc1`, the Potency result is “inactive”.

Consider `O=c1cc(-c2ccccc2)oc2ccc3ccccc3c12`, for which the Potency is 17.2 µM (active).

On to `CO/N=C(/C(=O)N[C@@H]1C(=O)N2C(C(=O)O)=C(COC(N)=O)CS[C@H]12)c1ccco1`, for which the Potency entry is “inactive”.

As for `O=[N+]([O-])c1ccc(Nc2ccc(Nc3ccccc3)c(S(=O)(=O)O)c2)c([N+](=O)[O-])c1`, the Potency result was “inactive”.

Consider `CCCCC(CC)COP(=O)(O)O` (stereo not given), for which the Potency result is “inactive”.

As to `COc1ncnc(NS(=O)(=O)c2ccc(N)cc2)c1OC`, the Potency entry is “inactive”.

As for `CCOC(=O)c1ccc(I)cc1`, the Potency result is “inactive”.

As for `CC[C@]1(O)C[C@H]2CN(CCc3c([nH]c4ccccc34)[C@@](C(=O)OC)(c3cc4c(cc3OC)N(C=O)[C@H]3[C@@](O)(C(=O)OC)[C@H](OC(C)=O)[C@]5(CC)C=CCN6CC[C@]43[C@@H]65)C2)C1`, the Potency entry was “inactive”.

As for `CC(CC1c2ccccc2CCc2ccccc21)CN(C)C` (stereo not given), the Potency result is “inactive”.

For the compound `Cc1cccc(O)c1N`, the Potency entry was “inactive”.

Consider `Brc1cc2ccccc2c2ccccc12`, for which the Potency entry is “inactive”.

Regarding `CN(C)CCN1C(=O)c2ccccc2N(C)c2ccccc21`, the Potency result was “inactive”.

As to `CN1C(=O)OC(C)(C)C1=O`, the Potency result is “inactive”.

With `C[C@@H](O[C@H]1OCCN(Cc2n[nH]c(=O)[nH]2)[C@H]1c1ccc(F)cc1)c1cc(C(F)(F)F)cc(C(F)(F)F)c1`, the Potency entry is “inactive”.

As to `Nc1ccc(N=Nc2ccccc2)c(N)c1`, the Potency entry is “inactive”.

For `Cc1ccc(Cl)c(Nc2ccccc2C(=O)O)c1Cl`, the Potency result was “inactive”.

As to `CCCCCCNC(=O)n1cc(F)c(=O)[nH]c1=O`, the Potency result was “inactive”.

`C=C(C)[C@@H]1CCC2=CCC[C@@H](C)[C@]2(C)C1`: the Potency result is “inactive”.

`OC1(c2ccccc2)CCNCC1`: the Potency result is “inactive”.

In the case of `C[C@H]1c2cccc(O)c2C(O)=C2C(=O)[C@]3(O)C(O)=C(C(N)=O)C(=O)[C@@H](N(C)C)[C@@H]3[C@@H](O)[C@@H]21`, the Potency result was “inactive”.

With `CCCCCCCC/C=C\CCCCCCCCCCCC(=O)O`, the Potency result was “inactive”.

As to `Oc1c(I)cc(I)c2cccnc12`, the Potency result was “inactive”.

`Cc1cc(C)cc(N)c1`: the Potency entry was “inactive”.

With `N#CCc1ccc(Cl)cc1Cl`, the Potency result was “inactive”.

For `Nc1nnc(-c2ccc([N+](=O)[O-])o2)o1`, the Potency entry is “inactive”.

Consider `COC(=O)c1nc(Cl)c(Cl)nc1N`, for which the Potency entry is “inactive”.

As for `C=CC(=O)[O-].C=CC(=O)[O-].[Zn+2]`, the Potency result is “inactive”.

Consider `O=c1[nH]ncc2ccccc12`, for which the Potency entry is “inactive”.

`CC(=O)OCC(=O)NCCCOc1cccc(CN2CCCCC2)c1`: the Potency result was “inactive”.

In the case of `CC(C)=CCC/C(C)=C/CC/C(C)=C/C(=O)OCC(=O)[C@@]1(O)CC[C@H]2[C@@H]3CCC4=CC(=O)C=C[C@]4(C)[C@H]3[C@@H](O)C[C@@]21C`, the Potency entry was “inactive”.

Take `O=C=Nc1ccc(Cl)c(Cl)c1`: the Potency entry is “inactive”.

For the compound `O=c1c(O)c(-c2ccc(O)cc2)oc2cc(O)cc(O)c12`, the Potency result is “inactive”.

In the case of `CC(=O)Oc1ccc([N+](=O)[O-])cc1CCl`, the Potency result is “inactive”.

For the compound `CCOC(=O)[C@H](CCc1ccccc1)N[C@@H](C)C(=O)N(CC(=O)O)C1Cc2ccccc2C1`, the Potency result is “inactive”.

As for `O[C@@H]1CO[C@H]2[C@@H]1OC[C@@H]2O`, the Potency result was “inactive”.

For `C=C/C(C)=C/C/C=C(\C)CCC=C(C)C`, the Potency result was “inactive”.

For `CC(C)C(O)(c1ccc(OC(F)(F)F)cc1)c1cncnc1` (stereo not given), the Potency result is “inactive”.

Consider `CC1=Nc2ccc3ccccc3c2C1(C)C`, for which the Potency entry is “inactive”.

For `COc1ccccc1N1CCN(CC(O)COc2cccc3ccccc23)CC1` (stereo not given), the Potency entry was “inactive”.

`Brc1cc(Br)c(Oc2cc(Br)c(Br)cc2Br)cc1Br`: the Potency result was “inactive”.
